Laboratory results reported in PubChem BioAssay (NCI).
Compounds without any hit were thinned out: in the full panel of roughly 83,000, 20% have a hit.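 Assay: single dose, 48 h. Readout: percent growth (0 = no net growth; negative = cell death). Active: <10.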 The source made the active and inactive calls.

tested on: HL-60(TB) leukemia; test: NCI-60 one-dose screen, 48 h (100 = growth as untreated, 0 = no growth, -100 = all killed); settings: 10 µM unless noted

SMILES	growth
CC(C)NC(=O)OCC#CCOC(=O)NC(C)C	95.7% (inactive)
C=C[C@]1(C)C=C2CC[C@@H]3C(C)(C)C(=O)CC[C@@]3(C)[C@@H]2CC1	101% (inactive)
CCN(CC)CCCC(C)Nc1cnc(C(=O)Nc2cc(C)cc3cccnc23)cn1 (centres undefined)	76.8% (inactive)
COc1ccc(-c2[nH]c3ccccc3c2C=C(C#N)C#N)cc1	-48.9% (active)
C=CN(C(=O)N1CCN(c2cc3c(cc2F)c(=O)c(C(=O)O)cn3C2CC2)CC1)c1nc(-c2ccc(Cl)cc2)cs1	10.7% (inactive)
O=C1CC(c2ccc3c(c2)OCO3)Nc2ccccc21 (centres undefined)	0.897% (active)
CN(C)c1ccc(N=Nc2cccc3ccccc23)cc1	77.4% (inactive)
CCN(CC)CCCC(C)Nc1cc(-c2ccc(C(F)(F)F)cc2)c(C#N)c2nc3ccccc3n12 (centres undefined)	-59.8% (active)
O=C1C(Cl)=C(Nc2cccc3cc4ccccc4nc23)C(=O)c2ccccc21	47.8% (inactive)
COc1ccc(C2OC(N)=C(O)C2=O)cc1OC (centres undefined)	92.6% (inactive)
O=C(O)c1ccc(P(=O)(O)O)c([N+](=O)[O-])c1	100% (inactive)
CCCCC(C=O)(C=C=C(C)C)CC (centres undefined)	104% (inactive)
CCCCNc1ccc(Nc2ccccc2)cc1	16.5% (inactive)
CCCCOCCOCCOCc1cc2c(cc1Br)OCO2	108% (inactive)
CCN1CCN(c2nc3ccccc3c3c(=O)c4ccccc4sc23)CC1	76.4% (inactive)
C=CCn1c(CN2CCN(c3cc4c(cc3F)c(=O)c(C(=O)O)cn4C3CC3)CC2)n[nH]c1=S	90.1% (inactive)
O=c1[nH]c2ccc(Cl)cc2c2ccccc12	130% (inactive)
CCOC(=O)c1ccc(NC(C)=O)o1	80.6% (inactive)
c1ccc2cc(Cn3c(-c4cccc5ccccc45)[n+](Cc4ccc5ccccc5c4)c4c5ccccc5c5ccccc5c43)ccc2c1	-54.6% (active)
O=C(NC1CCN(Cc2ccccc2)CC1)c1cc(-c2ccncc2)nc2ccc(Cl)cc12	15.2% (inactive)
Cc1ccc(C2=Nc3c(N)nc(N)nc3NC(c3cccc(Nc4ccnc5cc(C(F)(F)F)ccc45)c3)C2)cc1 (centres undefined)	-11.3% (active)
Cc1ccc(CS/C(=C\c2ccc([N+](=O)[O-])cc2)C(=O)c2ccc(F)cc2)cc1	30.4% (inactive)
Cc1cc(O)c(C(C)(C)C)cc1Sc1cc(C(C)(C)C)c(O)cc1C	-20.9% (active)
COc1ccc(-c2nn(-c3cccc(Cl)c3)cc2-c2cc(-c3ccc(Br)cc3)nc(N)n2)cc1	88.4% (inactive)
